Screening results: PubChem, several laboratories
Only some compounds are listed: those with a hit (about 3.2% of all), similar ones and a draw of the others.
Kir21 inh: inhibitors of mouse Kir2.1 inward-rectifier potassium channel | 310,000 compounds, 0.85% hits | HEK293-Kir2.1, FluxOR thallium flux fluorescence; active compounds read low | P35561 | B-score at 10 µM;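 active = fluorescence ratio B-score at or below minus 3 SD of library scores, with starting-brightness B-score within 2 SD, cut at about -4.2 in these data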;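 also: channel flux triggered by added potassium and thallium sulfate stimulus; B-score of peak minus minimum fluorescence over baseline after thallium stimulus; more negative B-score means stronger Kir2.1 block with less thallium influx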
CHT allo act: allosteric activators of human choline transporter CHT. Q9GZV3. 310,000 compounds, 0.49% hits. B-score at 10 µM. CHT-expressing cells, membrane potential dye, choline EC20; active compounds read high; LV-AA mutant CHT in HEK293 cells;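 active = initial fluorescence not abnormally high and integrated response B-score, plate-corrected, over 3 SD above library mean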
Target sequence (Q9GZV3 whole entry, looked up): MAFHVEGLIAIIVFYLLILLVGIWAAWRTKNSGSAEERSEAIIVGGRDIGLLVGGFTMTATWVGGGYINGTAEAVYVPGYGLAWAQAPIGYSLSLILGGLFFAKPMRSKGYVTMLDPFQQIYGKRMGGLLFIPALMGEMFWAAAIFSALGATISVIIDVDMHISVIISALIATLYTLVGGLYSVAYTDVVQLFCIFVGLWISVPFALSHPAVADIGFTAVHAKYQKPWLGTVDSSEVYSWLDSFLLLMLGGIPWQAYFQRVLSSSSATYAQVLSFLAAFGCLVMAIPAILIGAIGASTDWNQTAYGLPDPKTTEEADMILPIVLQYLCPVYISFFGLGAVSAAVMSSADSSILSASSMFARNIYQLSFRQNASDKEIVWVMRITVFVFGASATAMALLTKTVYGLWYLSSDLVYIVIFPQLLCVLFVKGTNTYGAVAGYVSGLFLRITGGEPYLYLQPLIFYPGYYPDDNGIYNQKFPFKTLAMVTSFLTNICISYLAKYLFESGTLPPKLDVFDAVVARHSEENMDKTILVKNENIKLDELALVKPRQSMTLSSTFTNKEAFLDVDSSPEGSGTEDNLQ
CHT block: human CHT choline transport inhibition; Q9GZV3; CHT-expressing cells, membrane potential dye, choline response; active compounds read low; B-score at 10 µM; 310,000 compounds, 0.86% hits; AID 488975;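 active = B-score over 3 SD under the library average, and starting fluorescence ratio not unusually high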;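 also: choline stimulus applied at its EC90 after an EC20 pre-addition; B-score computed on integrated fluorescence ratio after choline addition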
ANO1 block: mouse TMEM16A channel inhibition, primary screen | Q8BHY3 | HEK293 TMEM16A/YFP iodide influx fluorescence, ionomycin | normalized B-score (activity score, 25-100; higher = stronger inhibition) at 10 µM | 310,000 compounds, 1.2% hits | AID 588511;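 active = ratio plate-corrected score three or more library SD toward inhibition, starting fluorescence score within five deviations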;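 also: score derived from kinetic fluorescence span divided by baseline fluorescence per well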
Rce1 inhib: yeast Ras-converting enzyme inhibition. Q03530. yeast membranes, quenched prenylated peptide cleavage fluorescence. calls only. 290,000 compounds, 0.27% hits. AID 2563;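 active = fall in fluorescence gain of 50% or more versus controls, with final raw signal at or below 3038400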;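 also: plate controls were neutral control wells for no effect and wells lacking membranes for full effect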
TMEM16A act: mouse TMEM16A channel activation, primary screen; B-score at 10 µM; 340,000 compounds, 0.3% hits; HEK293 TMEM16A/YFP-H148Q/I152L, iodide quench fluorescence; active compounds read low; AID 623877; Q8BHY3;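 active = fluorescence-ratio B-score plate-corrected deviation score at least 3 library SD below zero, with starting fluorescence score within 5 deviations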;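 also: channel opened by trigger with iodide after compound preincubation; score built on the fluorescence ratio of max minus min over baseline; more negative score means more quench and so TMEM16A activation or potentiation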
CHT block conf: human CHT inhibition, confirmatory screen; shares compounds with CHT block; CHT-expressing cells, choline membrane potential dye; LV-to-AA substituted CHT, HEK293 cells; CHT activity remaining % of control (active compounds read low), % at 10 µM; 2,400 compounds, 70% hits;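 active = choline transporter activity left, mean of duplicates at 10 µM, below buffer-only control mean minus 3 SD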;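 also: depolarization triggered by choline at its EC90 following an EC20 pre-addition; 0% = hemicholinium-3 full block and 100% = buffer-only control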
HEK293 CHT ctr: activity in parental HEK293 cells lacking CHT | shares compounds with CHT block | membrane potential dye, choline response; active = decrease or increase beyond buffer ±3SD | membrane potential ratio readout (active if shifted either direction beyond buffer ±3SD; no single direction) at 10 µM | 2,400 compounds, 4% hits;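 also: parental cells lack the transporter so any hit is non-specific; ratio is peak minus trough fluorescence over baseline after EC90 choline challenge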
* marks the source's active call; other numbers are inactive results; i = inactive; nt = not tested or not shown; ! = not active in a repeat.

SMILES	Kir21 inh	CHT allo act	CHT block	ANO1 block	Rce1 inhib	TMEM16A act	CHT block conf	HEK293 CHT ctr
Cn1c(=O)c(=O)n(C)c2cc(S(=O)(=O)NCCOc3ccccc3Cl)ccc21	-2	i	i	i	i	i	nt	nt
CC(C)(C)C(=O)NC(=S)NNC(=O)C(c1ccccc1)c1ccccc1	-1.4	i	-6.6*	100*	i	i	36%*	i
COc1ccc([N+](=O)[O-])cc1NC(=O)Cc1ccccc1Cl	-1.1	i	i	i	i	i	nt	nt
CC(=O)Nc1ccc(S(C)(=O)=O)c(C)c1	-0.16	i	i	i	i	i	nt	nt
COc1cccc(CCNC(=O)c2ccc(OC)c(OC3CCN(C(C)C)CC3)c2)c1	0	i	-13*	i	i	i	12%*	i
CCOC(=O)c1ccc(S(=O)(=O)N2CCN(c3ccccn3)CC2)cc1	1.3	i	i	i	i	i	nt	nt
O=C(C1CC(=O)N(C2CCCC2)C1)N1CCC(Cc2ccccc2)CC1 (configuration not stated)	-0.48	i	-5.8*	i	i	i	55%*	i
O=S(=O)(Nc1ccccc1-c1ccccc1)c1ccccc1	nt	nt	nt	nt	nt	i	nt	nt
Cc1csc(=N)n1CC(=O)N1CCc2ccccc21	0.74	i	-9.6*	i	nt	i	21%*	i
O=C1CSC(=S)N1/N=C/c1c(F)cccc1F	-0.03	i	-5.6*	i	i	i	71%*	i
CC1=NN(C(=O)c2ccc(Cn3nc(C)c(Br)c3C)cc2)C(O)(C(F)(F)F)C1 (configuration not stated)	-1.4	i	-8.1*	i	i	i	26%*	i
COc1ccc(NC(=O)C(NC(=O)c2ccc(C)cc2)c2ccccc2)cc1 (configuration not stated)	-1	i	i	i	i	i	nt	nt
Cn1c(CNS(=O)(=O)c2ccc(Cl)cc2)n[nH]c1=S	0.47	i	i	i	nt	i	nt	nt
Nc1ccccc1-c1nc2ccccc2[nH]1	0.67	i	i	i	i	i	nt	nt
CCOc1ccc(S(=O)(=O)NC(C)C(=O)NCc2ccc3c(c2)OCO3)cc1 (configuration not stated)	2.1	i	i	i	i	i	nt	nt
Cc1onc(-c2c(F)cccc2Cl)c1C(=O)ONC(=O)c1ccccc1	-1.2	i	i	i	i	i	nt	nt
C#CCOCCOCCOCCNc1nc(N2CCN(C(=O)CCCCCCCCCCNC(=O)[C@H](CO)n3cc(CCCSC)nn3)CC2)nc(N2CCN(C(=O)CCCCCCCCCCNC(=O)[C@H](CCCCN)n3cc(CCO)nn3)CC2)n1	nt	nt	nt	nt	nt	i	nt	nt
Cc1cc(=O)n(Cc2ccccc2)c(O)c1C#N	0.9	i	i	i	i	i	nt	nt
CN(/N=C/c1ccc([N+](=O)[O-])o1)c1ccccc1	-0.37	i	-5.7*	i	i	i	50%*	i
CCCc1cc(C(=O)Cc2ccc(F)cc2)c(O)cc1O	-1.6	i	-6.5*	100*	i	i	62%*	i
Cc1occc1C(=O)NNC(=S)NC(=O)COc1ccc(Cl)cc1Cl	-0.99	i	-9.4*	100*	i	-5*	58%*	i
COc1ccc(Cl)c2sc(N(CCN(C)C)C(=O)c3ccc4c(c3)OCCO4)nc12	-2.8	i	-9.8*	i	i	i	36%*	i
COc1ccc(S(=O)(=O)Cc2ccc(C(=O)N3CCN(c4cccc(C)c4)C(C)C3)o2)cc1 (configuration not stated)	1.3	i	-5.4*	i	i	i	i	i
O=C(CN1C(=O)c2ccccc2C1=O)Nc1cccc2cccnc12	0.54	i	i	i	i	i	nt	nt
COc1ccc2c3n(nc2c1)CCN=C3c1cc(Cl)c(N)c(Cl)c1	nt	i	i	i	nt	i	nt	nt
SMILES	Kir21 inh	CHT allo act	CHT block	ANO1 block	Rce1 inhib	TMEM16A act	CHT block conf	HEK293 CHT ctr
CN1CCN(CCCNC(=O)c2ccc(/C=C3\Sc4ccccc4N(Cc4ccc(F)cc4)C3=O)cc2)CC1	-0.43	nt	nt	nt	i	i	nt	nt
CCCCC1CCC(C(=O)N(CCOC)c2c(N)n(CC(C)C)c(=O)[nH]c2=O)CC1 (configuration not stated)	nt	nt	nt	nt	nt	i	nt	nt
CC(C)=CCN1CCN(Cc2cc(C(C)C)n[nH]2)CC1CCO (configuration not stated)	1.8	i	i	i	i	i	nt	nt
Cc1cc(C)nc(SCCCNCc2c(F)cccc2Cl)n1	-2.1	i	i	i	i	i	nt	nt
COc1ccc(OC)c2c(=O)cc(C(=O)O)[nH]c12	-0.05	i	i	i	i	i	nt	nt
NC(=O)c1c(NC(=O)CN2C(=O)NC(Cc3ccccc3)C2=O)sc2c1CCC2 (configuration not stated)	1.6	i	-6.3*	i	i	i	62%*	i
CCCCCn1c(=O)c(F)cn(Cc2ccc(OC)c([N+](=O)[O-])c2)c1=O	0.79	i	-7.6*	i	i	i	54%*	i
COc1cc(CN(C)Cc2cc(=O)n3ccsc3n2)ccc1OC(F)F	0.1	i	-5.6*	i	i	i	59%*	i
COc1ccc(-c2cc(=O)c3cc(O)ccc3o2)cc1	1	i	-7.3*	i	i	i	41%*	i
COc1ccc(C(=O)NCc2cnn(C)c2)cc1OC1CCN(C(C)C)CC1	0.91	nt	nt	i	i	i	nt	nt
O=[N+]([O-])c1cc([N+](=O)[O-])c(N2CCCCCC2)cc1NCCO	-0.75	i	i	i	i	i	nt	nt
CN[C@H]1CC[C@@H](c2ccc(Cl)c(Cl)c2)c2ccccc21	-6.2*	i	-6.8*!	i	i	i	i	i
NCCCCCc1nnc(SCc2ccc(Cl)c(Cl)c2)o1	-0.89	i	-5.4*	i	i	i	30%*	i
Cc1c(C)n(O)c2ccc3nonc3c12	-0.04	i	-6.8*	i	i	i	6.2%*	i
O=C(N/N=C/c1cccs1)c1n[nH]c2c1CCCC2	0.73	i	-6*	i	i	i	i	i
COc1ccc2c(c1)-c1c(ssc1=S)C(C)(C)N2	-0.59	i	-5.2*	i	i	i	57%*	i
